# ALDH1A1 block: inhibitors of human aldehyde dehydrogenase 1A1 | actives 7.3% (n = 220,000) | AID 1030 | P00352 | Potency, µM (highest dose often 75.3 µM), inactives show top-dose activity, negative = inhibition, hits mostly inhibitors | Purified ALDH1A1, NADH fluorescence, propionaldehyde substrate;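 also: potency is read from the fitted curve at half-maximal effect; plate controls were no enzyme wells and a reference inhibitor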
# IMPase inh: IMPase inhibition in cells | P97697 | CHO-M1 cells, IP1 accumulation, HTRF TR-FRET ratio | inhibition (IP1 accumulation), % at 46.1 µM | 120,000 tested, under 10 active; active = well fitted curve in the direction sought with a large enough effect in the signal ratio, not every such curve was filed as active; inconclusive = small, poorly fitted or top-dose-only effect, or a change in a side signal; inactive = no such curve, though single readings can be large or run the other way; the % refers to the signal ratio;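 also: cells stimulated with carbachol in lithium chloride buffer; plate controls were DMSO basal wells for no effect and reference inhibitor wells for full effect; higher means more IMPase inhibition seen as more IP1 and lower FRET ratio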
# Target sequence (P97697 whole entry, looked up): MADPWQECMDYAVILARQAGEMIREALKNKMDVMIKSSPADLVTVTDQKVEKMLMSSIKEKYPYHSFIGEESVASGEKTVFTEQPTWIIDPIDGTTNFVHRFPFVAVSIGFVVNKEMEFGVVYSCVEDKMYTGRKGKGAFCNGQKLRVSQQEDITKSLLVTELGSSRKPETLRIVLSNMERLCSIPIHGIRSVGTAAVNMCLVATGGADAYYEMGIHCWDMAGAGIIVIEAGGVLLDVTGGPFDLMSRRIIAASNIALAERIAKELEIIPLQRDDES
#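 Cellular IMPase inhibition is scored as a rise in cytosolic IP1, detected by competitive TR-FRET between d2-labelled IP1 and a europium anti-IP1 antibody. M1-expressing CHO cells were stimulated with carbachol for 30 min at 37C, with lithium (50 mM LiCl) present in the buffer.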
# HPGD block: blocks human HPGD enzyme activity; P15428; purified HPGD, NADH fluorescence kinetic, PGE2 substrate; Potency, µM, for inactives: at the top dose activity change, negative = inhibition, most hits filed as inhibitors; actives 4.3% (n = 150,000); AID 894; also: potency is read from the fitted curve at half-maximal effect
# Target sequence (P15428 whole entry, looked up): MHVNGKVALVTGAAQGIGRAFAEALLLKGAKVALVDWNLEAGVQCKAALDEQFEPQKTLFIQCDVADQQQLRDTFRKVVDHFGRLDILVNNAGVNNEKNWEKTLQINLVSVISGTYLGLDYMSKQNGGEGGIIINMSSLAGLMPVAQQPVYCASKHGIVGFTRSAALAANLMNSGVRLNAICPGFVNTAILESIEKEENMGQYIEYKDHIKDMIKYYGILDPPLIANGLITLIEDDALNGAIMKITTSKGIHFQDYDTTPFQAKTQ
#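 20 nM HPGD preincubated 15 min at room temperature with compound in 50 mM Tris-HCl pH 8, 0.01% Tween 20. Started with 1 mM NAD+ and 30 uM prostaglandin E2; NADH fluorescence (360/450 nm) read 5 times over 30-s intervals, last minus first.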
# Active calls of the source: *; u = inconclusive; x = not tested or not shown; [ ] = remark or other dose. Shown are actives, neighbours in structure and some others; about 9% of the full set was active somewhere. Unless noted, calls follow the shape of the dose curve; as a rule, active = well fitted inhibition curve with a large enough effect (not every such curve was filed as active); inconclusive = small, poorly fitted or top-dose-only effect, or another doubt; inactive = no such curve, though single readings can be large or run the other way. Unless noted, % is scaled to controls: 0 for no effect and ±100 for the full control effect.
SMILES,ALDH1A1 block,IMPase inh,HPGD block
CC[C@H](C)[C@H](NC(N)=O)C(=O)Nc1ccc2c(c1)OCO2,-0.5%,x,x
COC(=O)c1cc(=O)n(CCc2ccccc2F)c(=Nc2ccc(F)c(Cl)c2)s1,9.3%,10.1,-10.7%
Cc1cccc(N2C(=O)CC(SC(=Nc3ccccc3)Nc3ccccc3)C2=O)c1 (stereo unspecified),-8.3%,15.4,-10.1%
C=CCc1c(C)nc(SC)nc1Nc1ccc(C(=O)O)cc1,-2.3%,-0.7,-19.8%
CCOc1ccccc1C(=O)NC(C(=O)NCc1ccccc1OC)C(C)C (stereo unspecified),5.4%,x,x
O=C(CN(Cc1ccccc1F)C(=O)c1ccco1)NCc1ccc(F)cc1,u,6.2,-9.4%
CC(C)NC(=O)c1onc(CSc2ccccc2)c1C(=O)O,-14.1%,-4.5,-5.1%
Clc1ccc(Cn2ncc3c(NCc4ccccc4)ncnc32)cc1,2.5%,-1.3,-14.9%
CN(c1ccc(O)cc1)c1nc(-c2ccccc2)cs1,9.1%,x,15.8µM*
COc1ccc(NC2=C(c3ccc(OC)cc3)C(=O)c3ccccc32)cc1,14.3%,x,-7.6%
Nc1nnc(N2CCCCCC2)s1,4.0%,4.4,-12.3%
CCCCC/C=C\C\C=C/C=C/C=C/[C@@H](SCC(NC(=O)CCC(N)C(=O)O)C(=O)NCC(=O)O)[C@@H](O)CCCC(=O)O (stereo partly specified),0.0%,x,-5.5%
CC(=O)Oc1oc(-c2ccccc2)nc1C=Nc1ccccc1,17.8µM*,2.5,15.8µM*
Cc1nccn1S(=O)(=O)c1cc([N+](=O)[O-])ccc1Cl,u,x,-1.6%
O=c1[nH]c2ccc(N=Cc3c(O)ccc4cc(Br)ccc34)cc2[nH]1,1µM*,x,-24.0%
CO[C@@H]1/C=C\O[C@]2(C)Oc3c(C)c(O)c4c(O)c(cc(O)c4c3C2=O)NC(=O)/C(C)=C\C=C/[C@H](C)[C@@H](O)[C@H](C)[C@H](O)C(C)[C@H](OC(C)=O)[C@@H]1C (stereo partly specified),-6.2%[13.5 µM],x,-12.6%
N#CCCn1c(=O)cnc2cnc(Oc3ccccc3)nc21,-1.6%,x,x
CC1CCN(Cc2ccc(NC(=O)C3CCN(c4nnc(-n5cccc5)s4)CC3)cc2)CC1,1.6%,0.2,-8.4%
c1ccc(N2CCN(c3ccc4nncn4n3)CC2)nc1,2.8%,11.4,-4.2%
Cc1nn(Cc2c(F)cccc2Cl)c(C)c1NC(=O)C1CC1,3.8%,x,-6.9%
CC1(C)CC(=O)C(C=NCCc2ccccn2)=C(O)C1,2.7%,-1.7,3.4%
O=C(CN1C(=O)C2CCCCC2C1=O)Nc1ccc(S(=O)(=O)Nc2ncccn2)cc1 (stereo unspecified),14.8%,x,x
Oc1ccc(N2CCN(c3ncnc4sc(-c5ccccc5)cc34)CC2)cc1,25.1µM*,x,x
O=C(/C=C/Nc1cccc(F)c1)c1ccco1,-13.3%,-1.0,-25.5%
O=Cc1ccc(OC(=O)c2cccnc2)cc1,5.01µM*,x,x
SMILES,ALDH1A1 block,IMPase inh,HPGD block
CC(=O)c1sc(N2CCOCC2)nc1-c1ccccc1,-9.3%,x,x
NC(=O)c1ncn(C2OC(CO)C(O)C2O)c1N (stereo unspecified),0.3%,x,-14.2%
Cc1ccc(C)c2[nH]c(=O)c(CN(Cc3nnnn3C3CCCCC3)CC3CCCO3)cc12 (stereo unspecified),1.78µM*,1.8,-16.0%
O=C(NC(=S)NCCN1CCOCC1)c1ccc(Cl)cc1,8.3%,x,-4.7%
COCCn1c(C)cc(C(=O)CSc2nnc(-c3cccnc3)n2-c2ccccc2F)c1C,0.5%,3.2,-5.3%
CCN(CC)S(=O)(=O)c1cc(C(=O)NCCN2CCOCC2)ccc1Cl,0.2%,x,x
CC(C)C(OC(=O)c1cccs1)C(=O)NCc1ccc2c(c1)OCO2 (stereo unspecified),-11.6%,x,x
COc1ccc(C2=CC(c3ccc(C)cc3)n3nnnc3N2)cc1 (stereo unspecified),u,-11.1,u
NC(=O)SCC(=O)Nc1cccc(Cl)c1,0.597µM*,12.1,-21.6%
CN(C)c1cccc(C(=O)NCC2CCCO2)c1 (stereo unspecified),u,10.6,-16.2%
COc1ccccc1C1(O)CCN(C(=O)c2cccs2)CC1,11.2%,-6.0,-9.5%
Cc1ccc(S(=O)(=O)n2nc(-c3ccccc3)nc2NCc2ccc(Cl)cc2)cc1,x,6.9,x
COc1cc(C(=O)Oc2ccc3c(OC)c4ccoc4nc3c2OC)cc(OC)c1OC,3.8%,x,-8.7%
COCCn1c(SCc2cc(=O)n3cc(C)ccc3n2)nc2ccccc2c1=O,0.9%,x,x
CCCCOCC1CC(CC#CCN2CCCCC2)C(=O)O1 (stereo unspecified),25.1µM*,x,x
CCNc1ccc(Br)cc(C(=O)/C=C/c2c(Cl)cccc2Cl)c1=O,7.94µM*,2.0,8.91µM*
C=C(C)[C@@H]1CC[C@]2(C(=O)O)CC[C@]3(C)[C@H](CCC4[C@@]5(C)CC[C@H](O)C(C)(C)[C@@H]5CC[C@]43C)[C@@H]12 (stereo partly specified),-11.5%,x,x
C[C@@H](C(=O)Nc1ccc2ccccc2c1)[C@H]1C[C@]1(C)[C@H](NC(=O)c1cccnc1)c1ccccc1,11.2µM*,x,-5.1%
COc1cc(NS(C)(=O)=O)ccc1Cc1c2ccccc2nc2ccccc12,14.8%,x,-19.9%
COC(=O)C1=C(C)N(Cc2ccccc2)C2=C(C(C)=O)C[C@@](O)(C(=O)OC)C(=O)N2C1c1ccccc1 (stereo partly specified),-5.5%[13.5 µM],x,x
CCOC(=O)c1c(C)nc(C)c(C(=O)OCC)c1-c1ccc(O)c(OC)c1,15.8µM*,x,x
CCCSc1ccc(C(=O)Nc2ccc(Cl)cc2)cn1,8.6%,x,x
O=C(c1ccc(Cl)c(S(=O)(=O)N2CCCC2)c1)N1CCN(c2ccccn2)CC1,-7.5%,-1.0,-3.5%
CN1C(=O)NC(c2ccccc2)(C(F)(F)F)S/C1=C(/C#N)c1nnc(N2CCOCC2)n1-c1ccccc1 (stereo unspecified),-6.5%,0.6,-0.5%
CCOC(=O)N/N=C(C)/C=C/c1ccco1,10µM*,x,-16.0%
SMILES,ALDH1A1 block,IMPase inh,HPGD block
CC1=NN(c2ccc(C)cc2C)C(=O)C1C(c1ccccc1O)C1C(=O)N(c2ccc(C)cc2C)N=C1C (stereo unspecified),-12.4%,x,-25.3%
Fc1cccc(Cc2noc(CN3CCN(C4CCc5ccccc5C4)CC3)n2)c1 (stereo unspecified),0.1%,x,x
CCc1nnc(NS(=O)(=O)c2ccc(N/C=C\C(=O)c3ccc(C)cc3)cc2)s1,u,3.8,25.1µM*
COc1cccc(C(c2nnnn2CC2CCCO2)N2CCN(C(=O)c3ccco3)CC2)c1OC (stereo unspecified),-9.4%,x,x
O=C(CN1CCN(S(=O)(=O)c2ccc(Br)cc2)CC1)N/N=C/c1ccc(Cl)c([N+](=O)[O-])c1,20µM*,x,-8.3%
Cn1ncc(N=Cc2ccc([N+](=O)[O-])cc2)c1C(=O)Nc1ccccc1,-0.1%,x,x
CCCCCCC1CCC(C(=O)N2CCOCC2)CC1 (stereo unspecified),-3.6%,x,x
C=C(C)C(=O)Nc1nnc(-c2ccccc2C)s1,7.94µM*,x,x
COc1ccc(CC(NC(C)=O)C(=O)NC2CCN(c3nnnn3-c3ccccc3)CC2)cc1OC (stereo unspecified),10µM*,x,x
COc1ccc(-c2nc(C)sc2C)cc1,u,x,28.2µM*
O=C(COc1ccc(-c2ccccc2)cc1)N1CCCC1,12.6µM*,x,x
O=C(Cc1ccc(Br)cc1)Nc1cccc(Cl)c1,8.3%,x,x
Cc1[nH]n(-c2ccccc2)c(=O)c1C(c1cccc([N+](=O)[O-])c1)c1c(C)[nH]n(-c2ccccc2)c1=O,u,x,31.6µM*
CC1CCN(C(=S)c2ccccc2O)CC1,u,2.3,6.31µM*
CCC1=C/C(=C/N(C)c2ccccc2)C(=O)S1,25.1µM*,3.7,22.4µM*
O=C(Nc1cc(C(F)(F)F)ccc1-n1cnc2ccccc21)c1ccccc1,10.1%,7.9,-15.4%
CCC1=C(OC(=O)N(CC)CC)N2C(=O)OC(=NCCOC)[C@]2(Cc2ccccc2)[C@H]2C1=CC[C@H]1C(=O)N(C)C(=O)[C@H]12,2.9%,x,-6.3%

# Screening data deposited in PubChem by National Center for Advancing Translational Sciences (NCATS).
